An excerpt weighted towards active compounds, which were near 19% of everything screened.
IL1B secr inh = qHTS for Inhibitors of Inflammasome Signaling: IL-1-beta AlphaLISA Primary Screen; hit rate 4.7% among 360,000; THP-1 LPS/ATP IL-1B secretion, AlphaLISA, 16 h; stronger effect = lower value; activity change, % at 57.5 µM; in the data active = activity change below about -50%; inconclusive = mostly about -30% to -49%
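Secreted IL-1B measured by AlphaLISA bead assay after 16 h compound exposure of THP-1 cells; compounds (final up to 57.5 uM) added 1 h before LPS (250 ng/mL) and ATP (1.25 mM) stimulation; lower signal means less secretion.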
TDP1 cell CPT = qHTS for Inhibitors of human tyrosyl-DNA phosphodiesterase 1 (TDP1): qHTS in cells in presence of CPT; chicken DT40 Tdp1-/-;hTDP1 cells + 20 nM CPT, ATP luminescence, 48 h; Potency, µM (titrated, usually from 46.2 µM), most hits filed as inhibitors; AID 686979, 2013; hit rate 12% among 420,000; note: nearly all actives have a fitted effect of over 55% in size
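Cell growth measured by CellTiter-Glo luminescence after a minimum 48 h, 37 C compound exposure with 20 nM CPT in Tdp1-knockout DT40 cells stably expressing hTDP1, seeded 400/well; qHTS titration format.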
HT1080NT lethal = qHTS for induction of synthetic lethality in tumor cells producing 2HG: qHTS for the HT-1080-NT fibrosarcoma cell line. Potency, µM (top dose mostly 46.1 µM), usual class: cytotoxic. HT-1080-NT fibrosarcoma viability, CellTiter-Glo ATP luminescence, 48 h. hit rate 1.6% among 360,000;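 note: NT is the 2HG producing partner of a matched IDH1 knockdown line; nearly all actives have a fitted effect of over 55% in size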
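Toxicity toward the 2HG-producing NT line was scored as %Activity, normalised to DMSO and no-cell wells, from CellTiter-Glo luminescence after 48 hours' treatment.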
DT40 TDP1 no CPT = qHTS for Inhibitors of human tyrosyl-DNA phosphodiesterase 1 (TDP1): qHTS in cells in absence of CPT. AID 686978, 2013. DT40 Tdp1-/- hTDP1 cells, no CPT, ATP luminescence, 48 h. Potency, µM (series often up to 46.2 µM), hits mostly inhibitors. hit rate 15% among 420,000; note: nearly all actives have a fitted effect of over 55% in size
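Readout: luminescence from CellTiter-Glo after 30 min in the dark at RT. Cells: DT40 Tdp1-/- with stable hTDP1, 400/well. Exposure: compounds alone, ≥48 hr, 37 °C.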
HT1080 IDH1KD tx = qHTS for induction of synthetic lethality in tumor cells producing 2HG: qHTS for the HT-1080-IDH1KD cell line; HT-1080 IDH1 knockdown viability, ATP luminescence, 48 h; hit rate 2% among 360,000; Potency, µM (highest dose often 46.1 µM), hits mostly cytotoxic
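% activity derives from luminescence (CellTiter-Glo), normalised to DMSO and no-cell wells. HT-1080-IDH1KD cells, 750/well, had 48 h compound exposure at 37 °C.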
Of the large screens only hits and unclear results are named; the others gave an inactive call. Unless noted, calls come from the whole dose curve; as a rule, active = well fitted curve in the direction sought with a large enough effect; inconclusive = small, poorly fitted or top-dose-only effect, or another doubt; inactive = no such curve, though single readings can be large; an effect the other way counts as inactive or inconclusive.

CCn1c(=O)cc(OCC(=O)N2CCN(c3ccc(OC)cc3)CC2)c2ccccc21	TDP1 cell CPT 21µM (no result: IL1B secr inh, HT1080NT lethal, HT1080 IDH1KD tx)
Cc1ccc(NC(=O)C(=O)NCC2CCCN2S(=O)(=O)c2cccs2)c(C)c1 (configuration not stated)	TDP1 cell CPT 18.4µM, DT40 TDP1 no CPT inconclusive
COc1ccc(CCN2C(=O)CC(Nc3ccc(N4CCOCC4)cc3)C2=O)cc1OC (configuration not stated)	DT40 TDP1 no CPT 2.3µM
CCOC(=O)c1sc2nc(C)nc(NCc3ccccc3OC)c2c1C	TDP1 cell CPT 23.1µM, DT40 TDP1 no CPT inconclusive
CC(C)C[C@H]1CN([C@@H](Cc2ccccc2)CN2CCCC2CN2C(=S)NC[C@@H]2Cc2ccccc2)C(=S)N1CC1CCCCC1 (some centres not stated)	TDP1 cell CPT 6.5µM, DT40 TDP1 no CPT 7.3µM
CN(C)c1ccc(/C=C2\CCC/C(=C\c3ccccc3)C2=O)cc1	IL1B secr inh -64.7, TDP1 cell CPT inconclusive, DT40 TDP1 no CPT inconclusive
C=CCn1c(C2CCCCC2)n[nH]c1=S	none
N#Cc1ccccc1Sc1ccccc1N	none
NC(=O)C(c1ccc(F)cc1)c1ccc(C(=O)c2ccccc2)cc1 (configuration not stated)	TDP1 cell CPT inconclusive
COc1ccc(-c2cn(CC3CCCCC3)nn2)cc1	none
CC[C@@H]1C(c2ccc(F)cc2)=NN(c2ccc(Br)cc2)[C@H]1C(=O)N1CCOC1=O	IL1B secr inh -73.6, TDP1 cell CPT inconclusive, DT40 TDP1 no CPT inconclusive
O=C(NCc1ccccc1)C(=O)NCC(c1ccco1)N1CCN(c2ccccc2F)CC1 (configuration not stated)	none
OC(c1ccc(F)c(F)c1)c1nc(-c2ccc3c(c2)OCO3)cs1 (configuration not stated)	TDP1 cell CPT 21µM, DT40 TDP1 no CPT inconclusive
COc1ccc(C(C(=O)NC2CCCC2)N(C(=O)c2snc(-c3ccc(F)cc3)c2N)c2ccc(OC)cc2)cc1 (configuration not stated)	TDP1 cell CPT 8.2µM, DT40 TDP1 no CPT 3.66µM
CC(C)(C)c1ccc(C(=O)N2CCC2(C)C(=O)Nc2ccc3nc[nH]c3c2)cc1 (configuration not stated)	TDP1 cell CPT 15µM, DT40 TDP1 no CPT 18µM
COc1ccc(-c2sc3ccc(N4CCOCC4)cc3c2-c2ccc(O)cc2)cc1	TDP1 cell CPT inconclusive, DT40 TDP1 no CPT inconclusive
CC(N)c1csc(Nc2ccc(C(=O)NCCO)cc2)n1 (configuration not stated)	HT1080NT lethal inconclusive
CCn1nc(C)cc1C(=O)N1CCCC(C(=O)c2ccc3ccccc3c2)C1 (configuration not stated)	TDP1 cell CPT 11.6µM, DT40 TDP1 no CPT 7.31µM
CCCCCCCCN1C(=O)[C@H](CC(=O)N2CCCCC2)C[C@@]2(C(=O)OC)CC(C)(C)CC=C12	TDP1 cell CPT 8.2µM, HT1080NT lethal inconclusive, DT40 TDP1 no CPT 6.5µM, HT1080 IDH1KD tx inconclusive
CCCCN1C(C(=O)c2ccccc2)=C(OC(C)=O)c2ccccc2S1(=O)=O	TDP1 cell CPT 5.2µM, DT40 TDP1 no CPT 4.6µM (no result: IL1B secr inh, HT1080NT lethal, HT1080 IDH1KD tx)
CC(c1ccccc1)N1CC(C(=O)N2CCN(Cc3ccc(C#N)cc3)CC2)CC1=O (configuration not stated)	none
CC(=O)C1=CCC(c2ccccc2)N(S(=O)(=O)c2ccccc2C)C1 (configuration not stated)	TDP1 cell CPT inconclusive, DT40 TDP1 no CPT 20.6µM
COC(=O)c1sccc1S(=O)(=O)Nc1ccc(Cl)cc1	DT40 TDP1 no CPT inconclusive
CCC(C)NC(=O)COc1ccc(S(=O)(=O)N2CCOCC2)cc1 (configuration not stated)	none
COc1cccc(Nc2nc(C(N)CO)cs2)n1 (configuration not stated)	TDP1 cell CPT inconclusive, DT40 TDP1 no CPT inconclusive (no result: IL1B secr inh)
Cc1ccc(C)c(S(=O)(=O)N2CCN(C(=O)c3cc(S(=O)(=O)NCc4ccccc4)ccc3C)CC2)c1	IL1B secr inh inconclusive, TDP1 cell CPT 23µM, DT40 TDP1 no CPT inconclusive
FC(F)(F)c1ccc(C2[C@H]3CN(Cc4cccnc4)[C@H](c4ccccc4)C34CC2(c2ccccc2)C4)cc1 (some centres not stated)	TDP1 cell CPT 18µM, DT40 TDP1 no CPT inconclusive, HT1080 IDH1KD tx inconclusive
CC(=O)c1c(C)[nH]c(C(=O)Nc2ccc(F)cc2F)c1C	none
CCOC(=O)c1c(CN2CCN(c3ccccc3)CC2)oc2cc(Br)c(O)cc12	TDP1 cell CPT inconclusive, HT1080NT lethal inconclusive, DT40 TDP1 no CPT inconclusive
O=C1N(c2ccccc2)C(c2ccccc2)C12CCCCC2 (configuration not stated)	TDP1 cell CPT inconclusive, DT40 TDP1 no CPT inconclusive
CC(C)CCNC(=O)c1ccc(Cn2c(=S)[nH]c3ccccc3c2=O)cc1	none
COC(=O)c1ccc(Cn2nc(-c3ccc(C)c(C)c3)ccc2=O)cc1	TDP1 cell CPT inconclusive, DT40 TDP1 no CPT inconclusive
CCc1nn(CC(=O)Nc2ccc(C)cc2C)c(=O)c2cc3sccc3n12	DT40 TDP1 no CPT inconclusive (no result: IL1B secr inh, HT1080NT lethal, HT1080 IDH1KD tx)
CCOc1ccc(NC(=O)Cn2c(=O)n(CCCCCC(=O)NCc3ccccc3)c(=O)c3sccc32)cc1	TDP1 cell CPT inconclusive, DT40 TDP1 no CPT 16µM (no result: IL1B secr inh, HT1080NT lethal, HT1080 IDH1KD tx)
COc1cccc(-n2nnc3c(=O)n(Cc4c(F)cccc4Cl)cnc32)c1	none
COc1cccc(NC(=O)C2(C)CCN2CCc2ccccc2)c1 (configuration not stated)	TDP1 cell CPT 23µM, DT40 TDP1 no CPT inconclusive
CCOC(=O)c1c(S(=O)(=O)NCC(=O)NCc2cccc(C)c2)c(C)n(C)c1C	none
COC(=O)[C@]1(Cc2ccccc2)N[C@H](c2ccc(-c3ccc(F)cc3)cc2)[C@@H]2C(=O)N(C)C(=O)[C@@H]21	IL1B secr inh inconclusive, TDP1 cell CPT 18µM, DT40 TDP1 no CPT 16µM
O=C(c1ccccc1)[C@@H]1[C@@H](C(=O)c2ccc(F)cc2)[C@@]2(C(=O)Nc3ccccc32)[C@H]2c3ccccc3C=CN12	IL1B secr inh inconclusive, TDP1 cell CPT 23.1µM, DT40 TDP1 no CPT 14.6µM
CC(C)CC(=O)Nc1ccccc1Oc1ccccc1	none
N#CC(c1cccc([N+](=O)[O-])c1)C(CC(=O)c1ccccc1)c1ccccc1 (configuration not stated)	TDP1 cell CPT 18.4µM, DT40 TDP1 no CPT 23.1µM
O=C(NCC1CCCN1S(=O)(=O)c1cccs1)C(=O)Nc1ccccc1Cl (configuration not stated)	TDP1 cell CPT inconclusive, DT40 TDP1 no CPT inconclusive
